This is part of a sample that, as a whole, favours compounds with a hit. Of some 79,000 tested, about 15% had one in any assay. Calls of active or inactive are those of the source. No stated cut-off is given here; in the data, active means growth inhibition above about 70%; inactive means the rest.
Legend:
[1] = NCI Yeast Anticancer Drug Screen. Data for the rad50 strain (AID 155);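 further: 0% = growth of vehicle-only cultures of the same strain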; conditions: S. cerevisiae rad50 strain growth inhibition, active compounds read high
Procedure, shortened: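 Compounds were tested on a yeast strain with an engineered DNA damage repair alteration; the reported value is growth inhibition normalised to vehicle treatment.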

[2] = NCI Yeast Anticancer Drug Screen. Data for the mec2-1 strain (AID 157); conditions: S. cerevisiae mec2-1 strain, active compounds read high
Procedure, shortened: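 Readout is yeast growth inhibition, normalised to vehicle-treated controls, in the mec2-1 strain exposed to compound.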

[3] = NCI Yeast Anticancer Drug Screen. Data for the sgs1 mgt1 strain (AID 161);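 further: 0% = growth of cultures given vehicle only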; conditions: S. cerevisiae sgs1 mgt1 strain, active compounds read high
Procedure, shortened: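 This yeast growth screen uses a strain with defined DNA-repair lesions; compound-treated growth is compared with vehicle-treated growth.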

[4] = NCI Yeast Anticancer Drug Screen. Data for the cln2 rad14 strain (AID 165);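 further: 0% = growth equal to vehicle treated cultures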; conditions: S. cerevisiae cln2 rad14 strain, active compounds read high
Procedure, shortened: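 Relative to vehicle controls, growth inhibition of compound-treated cln2 rad14 yeast was recorded.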

[5] = NCI Yeast Anticancer Drug Screen. Data for the bub3 strain (AID 167); conditions: S. cerevisiae bub3 mutant strain, active compounds read high
Procedure, shortened: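 Growth of a checkpoint-deficient yeast mutant is measured after compound exposure. Values represent inhibition relative to vehicle.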

[6] = NCI Yeast Anticancer Drug Screen. Data for the mlh1 rad18 strain (AID 175); conditions: S. cerevisiae mlh1 rad18 strain growth inhibition, active compounds read high
Procedure, shortened: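 Test agents were incubated with a yeast strain of defined genotype (DNA damage repair defect). Inhibition of growth was derived by comparison with vehicle-exposed cultures.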

[7] = at 5.0 µM (retest, dose inferred, filed as 0.5)
[8] = at 50.0 µM (retest, dose inferred, filed as 5.0)

Measured: growth inhibition

Cc1cn(C2OC(CO)C(O)C(O)C2N)c(=O)[nH]c1=O (configuration not stated)
active: [1]; at 50.0 µM 86.5% | [2]; at 50.0 µM 70.3% | [5]; at 50.0 µM 93.9% | [6]; at 50.0 µM 92.5%
inactive: [1]; [7] 0% | [1]; [8] -2% | [2]; [7] 3% | [2]; [8] 10% | [3]; [7] 1% | [3]; [8] 8% | [3]; at 50.0 µM 56.5% | [4]; [7] -4% | [4]; [8] 0% | [4]; at 50.0 µM 61.6% | [5]; [7] -8% | [5]; [8] -13% | [6]; [7] -4% | [6]; [8] -3%

CO[C@H]1C[C@@H]2CC[C@@H](C)[C@@](O)(O2)C(=O)C(=O)N2CCCC[C@H]2C(=O)O[C@H]([C@H](C)C[C@@H]2CC[C@@H](OC(=O)C(C)(CO)CO)[C@H](OC)C2)CC(=O)[C@H](C)/C=C(\C)[C@@H](O)[C@@H](OC)C(=O)[C@H](C)C[C@H](C)/C=C/C=C/C=C/1C
active: [1]; [7] 98% | [1]; [8] 97% | [1]; at 50.0 µM 82.5% | [2]; [7] 99% | [2]; [8] 98% | [2]; at 50.0 µM 86.8% | [3]; [7] 98% | [3]; [8] 98% | [3]; at 50.0 µM 87.3% | [4]; [7] 93% | [4]; [8] 88% | [4]; at 50.0 µM 88% | [5]; [7] 97% | [5]; [8] 96% | [5]; at 50.0 µM 89.5% | [6]; [7] 98% | [6]; [8] 97% | [6]; at 50.0 µM 89.5%

CS(=O)(=O)OCCN(CCOS(C)(=O)=O)c1ccc(C=Nc2cc(Cl)c(O)c(Cl)c2)c(Cl)c1
active: [6]; at 50.0 µM 86%
inactive: [1]; [7] -1% | [1]; [8] 28% | [1]; at 50.0 µM 46.6% | [2]; [7] 42% | [2]; [8] 4% | [2]; at 50.0 µM -5% | [3]; [7] -1% | [3]; [8] 32% | [3]; at 50.0 µM 38.5% | [4]; [7] 0% | [4]; [8] 3% | [4]; at 50.0 µM -23.1% | [5]; [7] -1% | [5]; [8] -1% | [5]; at 50.0 µM 1.25% | [6]; [7] 9% | [6]; [8] 57%

OCCOc1ccc2ccccc2c1-c1c(OCCOc2ccc3ccccc3c2-c2c(OCCO)ccc3ccccc23)ccc2ccccc12
inactive: [1]; [7] 0% | [1]; [8] 22% | [1]; at 50.0 µM 36.1% | [2]; [7] -3% | [2]; [8] 13% | [2]; at 50.0 µM 21.5% | [3]; [7] 1% | [3]; [8] 29% | [3]; at 50.0 µM 36.9% | [4]; [7] 6% | [4]; [8] 33% | [4]; at 50.0 µM 11.7% | [5]; [7] -2% | [5]; [8] 14% | [5]; at 50.0 µM 24.6% | [6]; [7] 3% | [6]; [8] 27% | [6]; at 50.0 µM 26.4%

CC(C)C[C@H](NC(=O)[C@H](Cc1ccccc1)NC(=O)c1cnccn1)B(O)O
active: [1]; [8] 87% | [2]; [8] 70% | [3]; [8] 78% | [4]; [7] 76% | [4]; [8] 94% | [4]; at 50.0 µM 72.9% | [5]; [8] 90% | [5]; at 50.0 µM 72.6% | [6]; [8] 79%
inactive: [1]; [7] 55% | [1]; at 50.0 µM 55.8% | [2]; [7] 33% | [2]; at 50.0 µM 30.4% | [3]; [7] 52% | [3]; at 50.0 µM 60.9% | [5]; [7] 69% | [6]; [7] 55% | [6]; at 50.0 µM 66.7%

CCCCCCCCCCCCCCCC(=O)N1CC[N+](C)(CC2=CC3(Cl)C(Cl)=C(Cl)C2(Cl)C3(Cl)Cl)CC1 (configuration not stated)
active: [1]; [7] 99% | [1]; [8] 99% | [1]; at 50.0 µM 98.8% | [2]; [7] 99% | [2]; [8] 99% | [2]; at 50.0 µM 99.2% | [3]; [7] 98% | [3]; [8] 99% | [3]; at 50.0 µM 99.2% | [4]; [7] 96% | [4]; [8] 98% | [4]; at 50.0 µM 98.5% | [5]; [7] 99% | [5]; [8] 99% | [5]; at 50.0 µM 98.8% | [6]; [7] 99% | [6]; [8] 99% | [6]; at 50.0 µM 98.7%

ClCc1c(-c2ccccc2)oc(-c2ccccc2)c1CCl
active: [3]; [8] 72% | [6]; [8] 86% | [6]; at 50.0 µM 73.4%
inactive: [1]; [7] 0% | [1]; [8] 49% | [1]; at 50.0 µM 32.6% | [2]; [7] 1% | [2]; [8] 64% | [2]; at 50.0 µM 34% | [3]; [7] 6% | [3]; at 50.0 µM 68.8% | [4]; [7] 1% | [4]; [8] 38% | [4]; at 50.0 µM 21.9% | [5]; [7] 1% | [5]; [8] 40% | [5]; at 50.0 µM 8.25% | [6]; [7] 1%

CN(Cc1ccccc1)C(c1ccccc1)C(O)C(O)(c1ccccc1)c1ccccc1 (configuration not stated)
inactive: [1]; [7] -10% | [1]; [8] 40% | [2]; [7] 10% | [2]; at 50.0 µM 58.2% | [3]; [7] -3% | [4]; [7] -26% | [4]; [8] 16% | [4]; at 50.0 µM 19.7% | [5]; [7] -9% | [5]; [8] 58% | [5]; at 50.0 µM 30.4% | [6]; [7] 18%
active: [1]; at 50.0 µM 85.2% | [2]; [8] 78% | [3]; [8] 70% | [3]; at 50.0 µM 87.3% | [6]; [8] 81% | [6]; at 50.0 µM 72.5%

O=C(c1ccccc1)c1ccc2c(c1)CCCC2
active: [1]; at 50.0 µM 76.5% | [3]; at 50.0 µM 76.8% | [6]; at 50.0 µM 71.4%
inactive: [1]; [7] -4% | [1]; [8] -14% | [2]; [7] -12% | [2]; [8] -23% | [2]; at 50.0 µM 60.2% | [3]; [7] -5% | [3]; [8] -6% | [4]; [7] -5% | [4]; [8] -48% | [4]; at 50.0 µM 19.6% | [5]; [7] 2% | [5]; [8] 49% | [5]; at 50.0 µM 69.7% | [6]; [7] 0% | [6]; [8] -29%
